Bioassay records (PubChem)
MCF10A rereplic = A quantitative high throughput screen for small molecules that induce DNA re-replication in MCF 10a normal breast cells; AID 624296, 2012; 350,000 compounds, 2.9% hits; Potency, µM (doses to about 46.1 µM), actives largely listed as activators; MCF 10A DNA re-replication, Hoechst nuclear intensity, 48 h; also: nearly all actives have a fitted effect of over 50% in size
S2 tox = Viability Counterscreen for Primary qHTS for Inhibitors of ATXN expression; S2 cells (HEK-293 line with an ATXN2-luciferase reporter) viability, CellTiter-Fluor protease fluorescence, 24 h; Potency, µM (doses to about 56.7 µM), hits mostly cytotoxic; 400,000 compounds, 0.49% hits; AID 651635, 2014; also: nearly all actives have a fitted effect of over 40% in size
IL-1B inflam inh = qHTS for Inhibitors of Inflammasome Signaling: IL-1-beta AlphaLISA Primary Screen. THP-1 LPS/ATP IL-1B secretion, AlphaLISA, 16 h; active compounds read low. activity change, % at 57.5 µM. 360,000 compounds, 4.7% hits. AID 743279, 2014; in the data active = activity change below about -50%; inconclusive = mostly about -30% to -49%
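THP-1 cells pretreated 1 hr with compounds (up to 57.5 uM final), then stimulated with LPS (250 ng/mL final) plus ATP (1.25 mM final); secreted IL-1B measured by AlphaLISA after 16 hr, decreased signal indicating inhibition.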
ATXN2 expr inh = Primary qHTS for Inhibitors of ATXN expression | 360,000 compounds, 0.72% hits | Potency, µM (titrated, usually from 57 µM), usual class: inhibitors | HEK-293 ATXN2-luciferase reporter, luminescence, 24 h | AID 1745845, 2022; also: nearly all actives have a fitted effect of over 55% in size
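qHTS (up to 57 uM final) was run with 24 h compound exposure of reporter cells at 37 °C. Each well was multiplexed: SteadyGlo luminescence measured ATXN2-luciferase expression after a fluorogenic Gly-Phe-AFC viability readout (25 uM final).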
PINK1 modulator = A Quantitative High throughput Screen to Identify Chemical Modulators of PINK1 Expression; PINK1 immunofluorescence, high-content cytometry, 24 h; Potency, µM (titrated, usually from 76.6 µM), hits mostly activators; 410,000 compounds, 0.2% hits; active = well fitted activation curve with a large enough effect; inconclusive = small, poorly fitted or top-dose-only effect; cell line not stated here; also: nearly all actives have a fitted effect of over 65% in size
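Measures PINK1 amount and localization on or inside mitochondria by immunofluorescence. Stable cells get compounds at 5 concentrations for 24 hours before fixation and staining; CCCP controls included.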
SW480 rereplic = A quantitative high throughput screen for small molecules that induce DNA re-replication in SW480 colon adenocarcinoma cells; Potency, µM (top dose mostly 46.1 µM), hits mostly activators; 340,000 compounds, 1.8% hits; SW480 DNA re-replication, Hoechst DNA content imaging, 48 h; also: nearly all actives have a fitted effect of over 55% in size
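Image-based DNA-content assay: after two days of treatment, nuclei were labelled with the DNA dye Hoechst and imaged, and hits were compounds raising the count of nuclei showing high fluorescence intensity.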
A number is an active result; i = inactive; ? = inconclusive; nt = no result given; [ ] = another dose, or the depositor's remark. Only some compounds are listed: those with a hit (about 7.1% of all), similar ones and a draw of the others. Unless noted, calls follow the shape of the dose curve; as a rule, active = well fitted curve in the direction sought with a large enough effect; inconclusive = small, poorly fitted or top-dose-only effect, or another doubt; inactive = no such curve, though single readings can be large; an effect the other way counts as inactive or inconclusive.

SMILES | MCF10A rereplic | S2 tox | IL-1B inflam inh | ATXN2 expr inh | PINK1 modulator | SW480 rereplic
Cc1cccc(N(C)C(=S)Oc2ccc3c(c2)C2CCC3C2)c1 (configuration not stated) | nt | i | nt | i | nt | nt
CCOC(=O)/C=c1\s/c(=C\c2ccc(C(F)(F)F)cc2)c(=O)n1CC(=O)NCc1ccco1 | 23.1µM | i | i | i | i | 2.31µM
CC1CCCCN1C(=O)c1cccc(NC2=C(Cl)C(=O)N(Cc3ccccc3)C2=O)c1 (configuration not stated) | 23.1µM | i | -88.1 | nt | i | ?
CN(C)CCCNC(=O)c1cc(C(=O)c2ccccc2)c[nH]1 | i | i | i | i | i | i
O=C1C=CC(=Nc2ccc(F)cc2)O1 | 18µM | i | -51 | i | i | ?
CCC1(c2ccc(Cl)cc2)NC(=O)N(CC(=O)NC2CCCC(C)C2C)C1=O (configuration not stated) | i | i | -53 | ? | i | 4.1µM
NCCNc1ccc([N+](=O)[O-])c(Sc2nc3ccccc3[nH]2)c1 | i | ? | i | i | i | i
CC1=CC(=O)C(C(C)C)=C/C1=N/OS(=O)(=O)c1ccccc1 | 2.9µM | 3.2µM | -101 | nt | i | 0.73µM
O=c1c(N=Nc2ccc(O)cc2)c(-c2ccccc2)[nH]n1-c1ccc([N+](=O)[O-])cc1 | i | ? | i | i | i | ?
Cn1c(Cc2ccccc2)nnc1SCC(=O)Nc1ccccc1 | i | i | i | i | i | i
Cc1c(Cl)ccc2sc(N3CCN(C(=O)C4CC4)CC3)nc12 | nt | ? | nt | i | i | nt
O=[N+]([O-])c1cncc([N+](=O)[O-])c1Nc1cccc(O)c1 | i | nt | i | 20µM | i | ?
O=C(CC1N=C2c3ccccc3N=C(SCc3ccccc3Cl)N2C1=O)NC1CCCCC1 (configuration not stated) | nt | nt | nt | nt | i | nt
Cc1nn(CCCC(=O)NCc2cccc(Cl)c2)c(=O)c2c1sc1ccccc12 | nt | nt | nt | nt | i | nt
CC1CCc2[nH]c3ccc(C(=O)N(C)CC(=O)Nc4ccccc4Br)cc3c2C1 (configuration not stated) | ? | i | -74 | i | i | i
O=C(CSc1nnc(-c2cccs2)n1Cc1ccccc1)NCc1ccc2c(c1)OCO2 | i | i | -61 | i | i | i
COc1ccc(C(CNC(=O)c2cc(F)c(F)c(F)c2F)N2CCOCC2)cc1 (configuration not stated) | i | i | -95 | i | i | i
CC(C)(C)c1ccc(C(=O)Nc2ccc(C(=O)N3CCOCC3)cc2)cc1 | i | i | -85 | i | i | i
O=C(/C=C/c1ccc(OC(F)F)cc1)Nc1cccc(S(=O)(=O)N2CCOCC2)c1 | ? | ? | -65 | ? | i | i
CCC(C)Sc1ccc(-c2nc3ccc(Cl)cn3c2NCc2ccccc2)cc1 (configuration not stated) | 12µM | i | i | i | i | i
O=C1C(Cc2ccccc2)Nc2ncnc(N3CCN(c4ccccc4)CC3)c2N1Cc1ccc(Cl)cc1 (configuration not stated) | i | i | -56 | i | i | i
CCN(CC)S(=O)(=O)c1ccc2c(c1)N(CC(=O)N(C)Cc1ccccc1)C(=O)CO2 | nt | i | nt | i | i | nt
O=C(Nc1ccncc1)c1ccc2ccccc2c1 | i | nt | -61 | i | i | i
Cc1ccc(NC(=O)C2CCCN(C(=O)c3ccc(Cl)cc3)C2)cc1C (configuration not stated) | i | ? | -71 | i[11.3 µM] | i | i
COc1ccccc1N1CCN(C(=S)Nc2cccc(C)c2)CC1 | 16µM | i | i | i | i | ?
SMILES | MCF10A rereplic | S2 tox | IL-1B inflam inh | ATXN2 expr inh | PINK1 modulator | SW480 rereplic
CC(Sc1c[nH]c2ccccc12)C(=O)O (configuration not stated) | 8.2µM | i | i | i | i | ?
Cc1cc(Br)ccc1NC(=O)C1(S(=O)(=O)c2ccc(Cl)cc2)CC1 | nt | ? | nt | i | i | nt
Nc1ccc(Nc2nc(-c3cc4ccccc4oc3=O)cs2)cc1 | i | ? | -89.7 | i | i | i
COc1ccc(CNC(=O)c2ccc3c(c2)N(Cc2c(F)cccc2Cl)C(=O)CS3)cc1 | nt | ? | nt | i | i | nt
O=C(c1ccc(OC2CCN(Cc3ccc(F)cc3)CC2)cc1)N1CCCC1 | i | i | i | nt | i | i
CN(CCc1ccccc1)C(=O)c1ccc(NC(=O)Cc2ccc(NC(=O)C3CCN(C(=O)C4CCCC4)CC3)cc2)cc1 | i | ? | ? | i | i | ?
C=CCc1cccc(/C=N/NC(=O)CCCNc2ccc(C)cc2)c1O | ? | i | i | ? | i | ?
Cc1c(CN(C)C)c2c(n1Cc1ccccc1)C(=O)c1ccc(Br)cc1-2 | ? | ? | -68 | ? | i | ?
CN(Cc1ccccc1)c1nc2c(S(=O)(=O)c3cccc(Cl)c3)nnn2c2ccsc12 | nt | i | nt | i | i | nt
CCNCc1ccccc1OCc1ccccc1 | i | i | i | i | i | i
Cc1cc(C(=O)c2ccc(Cl)cc2)c(NC(=O)CCl)s1 | 21µM | nt | -117 | ? | i | ?
CN(C)S(=O)(=O)c1ccc(NC(=O)Cn2nc(-c3ccc4c(c3)OCCO4)ccc2=O)cc1 | i | i | i | i | i | 18µM
Nc1nc(N)c2c(ccc3c2ccn3Cc2cccc([N+](=O)[O-])c2)n1 | nt | ? | -108.7 | ? | i | nt
CC(=O)C1=CCC(c2ccccc2)N(S(=O)(=O)c2ccc(Cl)cc2)C1 (configuration not stated) | nt | i | ? | i | i | nt
O=C(c1cccnc1)N1CCN(Cc2ccc3ccccc3c2)CC1 | 18.4µM | nt | i | nt | i | i
Cc1ccc(OCCSc2nc3ccc(NC(=O)c4ccc5c(c4)OCO5)cc3s2)cc1 | nt | i | nt | i | i | nt
Cc1ccc(NC(=O)CSc2n[nH]c(-c3ccccn3)n2)cc1 | ? | i | i | ? | i | 5.2µM
CN1CCN(c2ccc(NC(=O)c3ccc(Oc4ccccc4)cc3)cc2)CC1 | ? | i | -77.9 | i | i | i
COc1ccc(OCC(=O)Nc2ccc(NC(=O)c3cccs3)c(OC)c2)cc1 | i | i | i | i | i | i
CCOc1ccccc1N1CC(c2nc3ccccc3n2CCCOc2ccccc2)CC1=O (configuration not stated) | nt | i | nt | i | i | nt
O=C(O)Cc1c[nH]c2ccccc12 | i | i | i | i | i | i
Cc1cccc(NCc2ccc(Br)cc2)n1 | i | i | -62 | i | i | i
C[C@H]1CN([C@@H](C)CO)C(=O)c2cccc(NC(=O)Nc3ccc(C(F)(F)F)cc3)c2O[C@@H]1CN(C)Cc1ccc(Cl)c(Cl)c1 | ? | 14µM | i | i | i | i
CCN(CC)CCCNC(=O)c1cc2c(-c3ccc(Cl)cc3)nn(C)c2s1 | i | nt | -81 | 25µM | i | ?
Cc1ccc(Nc2nc(NCc3ccco3)nc3nccnc23)c(C)c1 | nt | nt | nt | nt | i | nt
